Hit rate of the full screen: of about 310,000 compounds, about 14,000 (4.5%) showed an effect of 50% or more. Effects have a minus sign here. Only a selection was taken, and strong results are over-represented in it overall.
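Further: peak tail current of the secondary pulse compared with the same well before compound.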

human ether-à-go-go-related gene (hERG) potassium channel, sequence (Q12809 whole entry, looked up): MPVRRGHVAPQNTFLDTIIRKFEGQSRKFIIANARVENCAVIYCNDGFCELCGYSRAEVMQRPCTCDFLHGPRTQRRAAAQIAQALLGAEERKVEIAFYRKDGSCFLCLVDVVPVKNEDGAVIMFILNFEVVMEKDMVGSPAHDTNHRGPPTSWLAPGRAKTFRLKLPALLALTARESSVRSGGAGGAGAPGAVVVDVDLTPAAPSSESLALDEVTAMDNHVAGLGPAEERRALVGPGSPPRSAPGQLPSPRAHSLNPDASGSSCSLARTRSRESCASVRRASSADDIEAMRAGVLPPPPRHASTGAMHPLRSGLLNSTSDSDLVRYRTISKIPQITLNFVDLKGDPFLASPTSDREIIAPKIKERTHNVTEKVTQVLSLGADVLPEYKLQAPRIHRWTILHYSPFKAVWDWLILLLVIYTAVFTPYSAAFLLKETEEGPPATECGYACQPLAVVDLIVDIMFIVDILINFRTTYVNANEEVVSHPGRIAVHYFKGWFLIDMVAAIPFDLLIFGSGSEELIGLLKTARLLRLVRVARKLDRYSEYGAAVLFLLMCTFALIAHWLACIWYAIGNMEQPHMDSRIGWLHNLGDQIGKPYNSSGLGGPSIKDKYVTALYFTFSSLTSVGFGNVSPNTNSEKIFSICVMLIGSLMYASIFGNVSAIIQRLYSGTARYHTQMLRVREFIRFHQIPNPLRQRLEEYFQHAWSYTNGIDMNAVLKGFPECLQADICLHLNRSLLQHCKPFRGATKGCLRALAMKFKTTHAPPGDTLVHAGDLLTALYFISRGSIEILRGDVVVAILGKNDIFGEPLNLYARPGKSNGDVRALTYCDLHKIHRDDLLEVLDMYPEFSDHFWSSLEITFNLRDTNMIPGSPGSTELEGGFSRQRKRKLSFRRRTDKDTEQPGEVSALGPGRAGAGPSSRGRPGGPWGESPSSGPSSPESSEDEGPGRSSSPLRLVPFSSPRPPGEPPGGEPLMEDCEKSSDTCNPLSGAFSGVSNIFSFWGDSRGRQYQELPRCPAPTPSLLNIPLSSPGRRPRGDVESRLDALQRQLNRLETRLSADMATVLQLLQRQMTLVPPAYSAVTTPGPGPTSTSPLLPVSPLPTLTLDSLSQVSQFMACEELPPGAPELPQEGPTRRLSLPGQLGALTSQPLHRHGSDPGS

The test addresses human ether-à-go-go-related gene (hERG) potassium channel (human, UniProt Q12809). Kind of test: primary screen, population patch clamp on CHO cells stably expressing hERG; higher = less effect of the substance.
As to `O=c1[nH]c(=S)n(-c2ccccc2)c(O)c1/C=N/N1CCOCC1`, the “hERG current change (%, negative = inhibition) at 10uM” value came to -2.11%.
Turning to `CCOc1ccc2nc(NCCNC(=O)C(C)(C)C)c(C)cc2c1`, the “hERG current change (%, negative = inhibition) at 10uM” value was -46.1%.
Turning to `N/C(=N/[N+](=O)[O-])N1CCN(C(=O)Oc2ccc([N+](=O)[O-])cc2)CC1`, the “hERG current change (%, negative = inhibition) at 10uM” value is reported as -36.5%.
In the case of `COc1cc(NC(=O)C2CC(c3cccc(Br)c3)=NO2)cc(OC)c1OC` (stereo not shown), the “hERG current change (%, negative = inhibition) at 10uM” value worked out at -11.6%.
Under `COc1ccc(-c2cc3ccccc3n2CC(O)CN2CCOCC2)cc1` (stereo not shown) stands -13.5%; under `N#CSCC(=O)c1cccc2ccccc12`, -24.8%.
For `O=C(c1ccc2c(c1)OCO2)C1CCCN(Cc2cc(F)ccc2-n2cccn2)C1` (stereo not shown), the “hERG current change (%, negative = inhibition) at 10uM” value was -74.9%.
Under `COc1cc(CNCc2ccccn2)ccc1OCc1c(Cl)cccc1Cl.Cl` stands -51.5%; under `COc1cc2c(cc1OC)C1(CCCC1)CNC2c1cccc([N+](=O)[O-])c1` (stereo not shown), -43.3%; under `O=C(c1ccc(Cl)cc1)N1CCCOC1`, 15.2%.
For the compound `CN(C)CCCN1C(=O)CSC1c1ccc([N+](=O)[O-])cc1.Cl` (stereo not shown), the “hERG current change (%, negative = inhibition) at 10uM” value was -46%.
Turning to `CCOc1ccccc1C(=O)OCC(=O)Nc1ccc(OC(F)F)cc1`, the “hERG current change (%, negative = inhibition) at 10uM” value was -54%.
Under `CC(OC(=O)c1ccc(NS(=O)(=O)c2cccs2)cc1)C(=O)N(C)C1CCCCC1` (stereo not shown) stands -0.558%; under `CCOC(=O)C1(CCc2ccccc2)CCN(C(=O)C2CCOCC2)CC1`, -53.1%; under `CC1CCN(C(=O)CN2C(=O)C(=O)N(C)C2=O)c2ccccc2S1` (stereo not shown), 5.74%.
Turning to `COCCn1c(SCC(=O)Nc2ccc(N3CCOCC3)cc2)nc2ccccc21`, the “hERG current change (%, negative = inhibition) at 10uM” value is reported as -4.58%.
Turning to `CCCCNC(=O)CSc1nnc(NC(C)=O)s1`, the “hERG current change (%, negative = inhibition) at 10uM” value is -10.6%.
Under `O=C(Nc1ccc2c(c1)OCO2)C1CCCN(S(=O)(=O)c2cccs2)C1` (stereo not shown) stands 10.7%; under `Cc1cc([N+](=O)[O-])nn1CC(=O)N1CCN(Cc2ccccc2)CC1`, -8.96%.
As to `Cc1ccc(S(=O)(=O)N(C)c2ccccc2C(=O)Nc2c(F)cccc2F)cc1`, the “hERG current change (%, negative = inhibition) at 10uM” value is listed as 3.31%.
Regarding `CCOc1cc(C2Nc3ccccc3C(=O)N2c2ccccc2)c(Br)cc1OCC(=O)O` (stereo not shown), the “hERG current change (%, negative = inhibition) at 10uM” value is recorded as -53.8%.
Under `CCCCN=Cc1sc2ccc(OCC)cc2c1O` stands 3.66%; under `CCCCSCCCNC(=O)c1cn(C)c2ccc(S(=O)(=O)N3CCCC3)cc2c1=O`, 11.2%.
Under `COC(C/C=C\C(=O)[C@H](C)OCc1ccccc1)OC` stands 9.66%; under `COc1ccc(S(=O)(=O)Nc2c(NC3CCCCC3)c3ccccc3oc2=O)cc1`, -45.2%.
Under `CC(C)(C)OC(=O)CNC(=O)c1nc[nH]c1C(=O)N1CCN(C(=O)OC(C)(C)C)CC1` stands -15.8%; under `Cc1cccc(NC(=O)CSCC(=O)Nc2ccc(S(=O)(=O)N3CCOCC3)cc2)c1`, -5.21%.
As for `CC(C)Oc1ccc(C(=O)Nc2ccc(Cl)c(S(=O)(=O)Nc3ccc(Cl)cc3)c2)cc1`, the “hERG current change (%, negative = inhibition) at 10uM” value is listed as 2.46%.
Under `COc1ccc(CCC(=O)OCC(=O)Nc2sccc2C(N)=O)cc1` stands -5.4%.
Turning to `COc1ccc(C)cc1NC(=O)CCN1CCN(C/C=C/c2ccccc2)CC1`, the “hERG current change (%, negative = inhibition) at 10uM” value was -77.1%.
Consider `COC(=O)c1scc(C)c1NC(=O)Nc1ccccc1`, for which the “hERG current change (%, negative = inhibition) at 10uM” value is on record as 3.91%.
For the compound `CCOc1ccccc1NC(=O)c1cnc(NS(=O)(=O)c2ccccc2)nc1`, the “hERG current change (%, negative = inhibition) at 10uM” value is 17.8%.
Under `Cc1nc(Nc2ccccc2)sc1-c1ccccc1` stands 1.73%.
Under `Cc1cccc(Cn2c(N3CCN(C)CC3)nc3c2c(=O)n(C)c(=O)n3C)c1` stands -49%; under `CS(=O)(=O)N(CC(O)CON=C1c2ccccc2-c2ccccc21)c1ccc(F)cc1` (stereo not shown), 8.83%.
In the case of `COc1ccc(-n2nnnc2SCC(=O)Nc2cc(OC)c([N+](=O)[O-])cc2C)cc1`, the “hERG current change (%, negative = inhibition) at 10uM” value is 42.4%.
Regarding `Cc1nn(Cc2ccccc2)c(C)c1NC(=O)CSc1nc(C2CC2)nc2c1cnn2-c1ccccc1`, the “hERG current change (%, negative = inhibition) at 10uM” value is given as 8.84%.
For `Cc1cccc(N2CCN(S(=O)(=O)c3cccs3)CC2)c1C`, the “hERG current change (%, negative = inhibition) at 10uM” value is -15.8%.
Under `O=C(C1CC(=O)N(c2ccc(F)cc2)C1)N1CCN(c2ccccc2)CC1` (stereo not shown) stands -58.3%; under `CC1CC(C)CN(C(=O)Nc2ccccc2F)C1` (stereo not shown), 22.9%; under `Cc1ccccc1N1CCN(C2CCCN(C(=O)CCC3(C)CC3)C2)CC1` (stereo not shown), -48.6%.
With `Cc1cc(C)c(OCCCCN2CCC(C)CC2)c(Br)c1`, the “hERG current change (%, negative = inhibition) at 10uM” value was -72.7%.
For `CC(NC(=O)CCNC(=O)c1ccc(Br)cc1)c1ccc(-n2ccnc2)cc1` (stereo not shown), the “hERG current change (%, negative = inhibition) at 10uM” value is given as -66.5%.
Under `CCCCCn1c(SCC(=O)OC)nc2c1c(=O)[nH]c(=O)n2C` stands -60.7%; under `COc1ccc(-c2ccc(SCC(=O)NCc3ccco3)nn2)cc1`, -8.73%.
In the case of `CN(C)C(=S)Nc1ccc2ccccc2c1`, the “hERG current change (%, negative = inhibition) at 10uM” value came to 11.2%.
Under `CCOC(=O)CC1CCCCN1Cc1cn[nH]c1-c1ccc(F)cc1F` (stereo not shown) stands -64.8%; under `CCc1cccc(NC(=O)CNC(=O)N2CC(=O)Nc3ccccc32)c1`, -8.55%.
With `O=c1c2ccccc2nc(-c2ccccc2)n1CCCn1ccnc1`, the “hERG current change (%, negative = inhibition) at 10uM” value was -31.9%.
In the case of `CCOC(=O)C1(Cc2cccc(OC)c2)CCN(Cc2cccc3c2OCO3)CC1`, the “hERG current change (%, negative = inhibition) at 10uM” value is recorded as -39.4%.
With `O=C(Cc1ccc(S(=O)(=O)N2CCOCC2)s1)N1CCN(c2cccc(C(F)(F)F)c2)CC1`, the “hERG current change (%, negative = inhibition) at 10uM” value is given as -31.7%.
Under `COC(=O)C(Cc1c[nH]c2ccccc12)NC(=O)c1cncc(Br)c1` (stereo not shown) stands 1.85%; under `CCOC(=O)C1(Cc2ccccc2)CCN(Cc2csc(C(C)=O)c2)CC1`, -24.2%; under `Cc1cccc(CN2CCN(CC(=O)NCc3ccc(F)cc3)C2=O)c1`, -13.6%.
In the case of `CCOC(=O)C1CCCN(Cc2ccc(OC)c(OCc3ccccc3)c2)C1` (stereo not shown), the “hERG current change (%, negative = inhibition) at 10uM” value was -46.1%.
Under `COc1cc(C(C)=O)ccc1OCC(O)Cn1nc(C)c(Br)c1C` (stereo not shown) stands -7%; under `Cc1cc(OCC(=O)N2CCCC2)ccc1Cl`, -0.71%; under `CC(Sc1nc(NC(C)(C)C)nc(N(C)C)n1)C(=O)Nc1ccccc1` (stereo not shown), 10.9%.
Under `CCCn1c(N)c(N(CCOC)C(=O)c2cccc(S(=O)(=O)N3CCCc4ccccc43)c2)c(=O)[nH]c1=O` stands 3.29%.
Under `O=C(CNc1ccc(Br)cc1)NNC1=NCCC1` stands 1.72%; under `O=c1c2ccccc2oc2ccc(-c3ccc4[nH]ccc4c3)cc12`, -2.53%; under `COc1ccc(N2CCN(C(=O)c3oc4ccccc4c3C)CC2)cc1`, -31.9%.
For the compound `O=C(Nc1cc(S(=O)(=O)N2CCCCC2)ccc1N1CCCCC1)c1ccncc1`, the “hERG current change (%, negative = inhibition) at 10uM” value is reported as -52.4%.
Under `O=C(CNC(=O)c1ccccc1Br)N/N=C/c1cccs1` stands 4.8%; under `CCOC(=O)c1cccc(NC(=O)c2cc3ccccc3o2)c1`, 1.39%.
On to `COc1cccc(C(c2c(O)nc(SC)n(C)c2=O)c2c(O)nc(SC)n(C)c2=O)c1`, for which the “hERG current change (%, negative = inhibition) at 10uM” value is reported as 0.717%.
Under `CCc1cc(=O)oc2c3c(cc(OCC(=O)NCCCn4ccnc4)c12)OC(C)(C)CC3` stands -51.1%; under `COc1ccc(CCNC(=S)Nc2cccc3ccccc23)cc1`, -4.42%.
With `Cc1nc(-c2cccc(S(=O)(=O)N3CCC(C)CC3)c2)cs1`, the “hERG current change (%, negative = inhibition) at 10uM” value is reported as -13.4%.
Under `COc1ccc2cc(N=Cc3nc(-c4ccc(C)cc4)oc3O)cnc2c1` stands 1.84%; under `O=C(COC(=O)c1cccnc1Cl)NCC1CCCO1` (stereo not shown), 10.8%; under `CCCCCNC(=O)Cc1ccc(OC)cc1`, 1.41%.
Under `Cc1c(CCOC(=O)c2cc([N+](=O)[O-])cc([N+](=O)[O-])c2)sc[n+]1CC(=O)c1ccc(Br)cc1.[Br-]` stands -40.7%; under `O=c1[nH]c2ccc(Cl)cc2c(-c2ccccc2)c1N1CCN(CCO)CC1`, -64.6%; under `O=C(OCCN1C(=O)c2ccccc2C1=O)C1CCN(S(=O)(=O)c2cccs2)CC1`, -31.9%.
On to `O=S(=O)(c1ccc(Cl)cc1)N1CCCN(c2nc3ccc(Cl)cc3s2)CC1`, for which the “hERG current change (%, negative = inhibition) at 10uM” value came out at 11.8%.
Under `CCn1cc(C(=O)NC(C)C)c(=O)c2cc(F)c(N3CCN(C(=O)c4ccco4)CC3)cc21` stands -34.6%; under `CCc1cccc2c1Sc1ccccc1CC2N1CCNCC1.CS(=O)(=O)O` (stereo not shown), -31.1%; under `O=C(NC1CCCCC1)C1CCN(C(=O)c2ccc(Cl)cc2)CC1`, -6.16%.
Under `O=C(Cn1cnc2ccccc2c1=O)Nc1cccc(-c2nnc3n2CCCCC3)c1` stands 0.387%; under `Cc1cc(NC(=O)C(C)SCC(=O)N(C)CC(=O)Nc2ccc(F)cc2)no1` (stereo not shown), 7.59%.
Under `COCCNC(C(=O)Nc1ccc([N+](=O)[O-])cc1Br)c1ccccc1` (stereo not shown) stands -74%; under `Cc1cnc(CN2CCCC(C(=O)c3ccc4c5c(cccc35)CC4)C2)[nH]1` (stereo not shown), -31.7%.
Take `Cc1ccc(CNC(=O)c2ccc(N3CCC4(CC3)CC(c3ccccc3)=NO4)c(NC(=O)c3cccc(C)c3)c2)cc1`: the “hERG current change (%, negative = inhibition) at 10uM” value was -6.37%.
As for `CCc1ccc2oc(-c3ccc(OC)cc3)cc(=[NH+]c3c(C)n(C)n(-c4ccccc4)c3=O)c2c1.F[B-](F)(F)F`, the “hERG current change (%, negative = inhibition) at 10uM” value is listed as -71.7%.
`O=C(Nc1nnc(-c2ccc(Cl)cc2)o1)c1cccc(N2C(=O)CCC2=O)c1`: the “hERG current change (%, negative = inhibition) at 10uM” value is 12.2%.
Under `O=C(CN1CCc2ccccc2C1)Nc1ccccc1C(=O)NC1CC1` stands -24.5%; under `CC(C)(C)C(=O)N1CCN(c2ccc([N+](=O)[O-])cc2Cl)CC1`, -33.2%.

The values are drawn from article PMC4336329 (PLoS ONE, 2015).
